From PubChem BioAssay AID1063 (University of Pittsburgh Molecular Library Screening Center, 2008)
About 18,000 (9%) of roughly 200,000 compounds were called active. This excerpt belongs to a sample that is enriched for actives. Values without a mark were called inactive. No stated cut-off is given here; in the data, active means inhibition above about 50%; inactive means the rest.

Assay: Leishmania major promastigote growth inhibition, primary screen (AID 1063);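 further: promastigotes grown with compound for 44 hours at 28 °C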
Settings: Leishmania major promastigotes, resazurin fluorescence viability; at 10 µM; active compounds read high

| Structure (SMILES) | inhibition |
| --- | --- |
| CCc1ccc(Oc2nc([N+](=O)[O-])nn2C)cc1 | 12.5% |
| CCOC(=O)c1ccc(NC(=O)c2cc(=O)[nH]c3ccccc23)cc1 | -7.03% |
| COc1cccc(-c2ccc(C#N)c(SCC(=O)NCCc3ccc(Cl)cc3)n2)c1 | 50.9% (active) |
| O=C(COC(=O)c1ccccc1C(=O)N1CCN(c2ccccc2)CC1)NCc1ccccc1 | -2.49% |
| Cc1cc(SCC(=O)c2ccccc2)nc(SCC(=O)c2ccccc2)n1 | -2.75% |
| COCCn1c(N)c(N(Cc2ccccc2)C(=O)C2CCCCC2)c(=O)[nH]c1=O | -6% |
| O=C(Nc1nnc(C2CC2)s1)c1ccccn1 | 84.9% (active) |
| COc1cc(OC)cc(-c2nc(=S)n3ccsc3n2)c1 | -3.3% |
| N#Cc1c(-c2ccc(F)cc2)nc(-c2ccccc2)[nH]c1=O | 3.06% |
| Cc1coc(C)c1C(=O)CC1(O)C(=O)N(C)c2ccc(Cl)cc21 (stereo unspecified) | 1.6% |
| C=CCN(c1ccc(Cl)cc1)S(=O)(=O)c1cccc(C(=O)OCC(=O)N(C)C)c1 | -0.9% |
| O=C(CC1C(=O)NCCN1CC(c1ccccc1)c1ccccc1)NCCc1cn[nH]c1 (stereo unspecified) | -0.14% |
| Oc1c(CN2CCN(c3ccc(F)cc3)CC2)cc(Cl)c2cccnc12 | 100% (active) |
| CCc1ccc(NC(=O)Nc2ccncc2)cc1 | 24.8% |
| O=C(COC(=O)c1ccccc1F)Nc1cc(S(=O)(=O)N2CCOCC2)ccc1N1CCCC1 | 5.17% |
| CC(C)C(c1nnnn1C(C)(C)C)N1CCN(Cc2cccnc2)CC1 (stereo unspecified) | -1.86% |
| CSc1ccccc1NC(=O)Cc1ccc(Br)cc1 | 53.5% (active) |
| COc1cc(NC(=S)NCCSc2ccc(C)cc2)cc(OC)c1 | 7.14% |
| CCN1CCN(CC(=O)Nc2sc3c(c2C#N)CCC3)CC1 | -1.23% |
| Brc1ccc2nc(N3CCCC3)sc2c1 | 17% |
| COc1ccc(/C=N/NC(=O)c2ccc(Cl)cc2)cc1COC(C)=O | -8.12% |
| Cc1noc(NS(=O)(=O)c2ccc(N/C=C/C(=O)c3ccccc3)cc2)c1C | -14.2% |
| CC(=O)Nc1ccc(CN2CCN(Cc3ccc(F)c(F)c3)C(CCO)C2)cc1 (stereo unspecified) | 6.71% |
| CCOCCCn1c(NN)nc2ccccc2c1=O | -5.56% |

| Structure (SMILES) | inhibition |
| --- | --- |
| CCOc1ccc(C(c2c(C)[nH][nH]c2=O)c2c(C)[nH][nH]c2=O)cc1OCC | 22.5% |
| O=C1N(c2ccc(Cl)cc2)C(c2ccc(Cl)cc2)N2CCCN12 (stereo unspecified) | -2.86% |
| CCOC(=O)C(=Cc1ccccc1OC)C(=O)OCC | 53.7% (active) |
| O=[N+]([O-])c1cc(S(=O)(=O)N2CCCC2)ccc1NN=C1CCCC1 | 72.8% (active) |
| O=C(Cn1nnc2ccccc2c1=O)NCc1ccc(Cl)cc1 | -4.83% |
| COC(=O)c1c(C(=O)OC)c(-c2cccc(C)c2)n2c1CS(=O)C2 (stereo unspecified) | -12.1% |
| Cc1cc(/C=N/NC(N)=O)c(C)n1C1CCCCC1 | 2.71% |
| O=C(Nc1ccc(N2CCOCC2)cc1)c1ccc(-c2ccccc2[N+](=O)[O-])o1 | 7.53% |
| CCC(C)NC(=O)CN(C1CCCCC1)S(C)(=O)=O (stereo unspecified) | 1.28% |
| O=C(O)CSCC(=O)Nc1ccc(C(F)(F)F)cc1 | -3.47% |
| CCN(CC)c1ccc(C(=O)c2cnc(/N=C/N(C)C)s2)cc1 | 0.96% |
| Cc1ccccc1-n1c(SCC(=O)NCc2cccs2)nnc1-c1ccncc1 | 53% (active) |
| CCC(=O)c1ccc(OCC(O)CN2CC(C)OC(C)C2)cc1 (stereo unspecified) | 87.5% (active) |
| Cc1ccc(C(=O)NCC2CCCO2)o1 (stereo unspecified) | -4.63% |
| Cc1cccc2cc(C#N)c(N3CCCC3)nc12 | 4.74% |
| CCOC(=O)/C(N=Nc1cc(C(=O)O)cc(C(=O)O)c1)=C(\O)CCl | 50% (active) |
| Cc1cc(Cl)ccc1OCCCC(=O)NCc1ccccn1 | 5.49% |
| COc1ccc(S(=O)(=O)Nc2cccnc2)c(Cl)c1Cl | 1.47% |
| COc1ccc(CCNC(=O)COC(=O)C2CCCCC2)cc1 | -2.53% |
| NC(=O)COC(=O)/C=C/c1ccc2ccccc2n1 | 8.85% |
| O=C(NCC(=O)N(CC1CCCO1)C(C(=O)NC1CCCCC1)c1ccccc1)c1ccco1 (stereo unspecified) | -4.69% |
| CCC1CCCCN1C(=S)Nc1ccc(C(C)=O)cc1 (stereo unspecified) | -8.59% |
| COC(=O)c1ccc(CN2CCC(CO)(Cc3ccc(OC)cc3)CC2)cc1 | 86.4% (active) |
| O=C1NCC(=O)N(Cc2ccccc2)/C1=C/c1ccccc1 | -0.36% |

| Structure (SMILES) | inhibition |
| --- | --- |
| CCCC(=O)Nc1nnc(-c2ccccc2)o1 | -6.09% |
| COC(=O)c1c(NC(=O)CN2C(=O)NC(CCc3ccccc3)C2=O)sc2c1CCCCC2 (stereo unspecified) | 28.1% |
| CCN(c1ccc2c(c1)OCO2)S(=O)(=O)c1cc(Br)cc2c1N(C(=O)C1CC1)CC2 | 57% (active) |
| O=C(/C=C/c1ccc([N+](=O)[O-])cc1)NCCSCc1ccco1 | 62.9% (active) |
| CCN(CC)S(=O)(=O)c1ccc(NC(=O)c2cccnc2Cl)c(NC(=O)c2cccnc2Cl)c1 | -1.01% |
| COc1ccc(C)cc1S(=O)(=O)N(CC(=O)Nc1cccc([N+](=O)[O-])c1)c1ccc(C)cc1 | 30.9% |
| COc1ccc(C(=O)NCC(=O)N/N=C/c2ccc([N+](=O)[O-])s2)cc1OC | 97% (active) |
| Cc1csc(NC(=S)Nc2cccc(Cl)c2)n1 | 9.23% |
| Cc1nnc(SCCCCSc2nnc(C)c(=O)[nH]2)[nH]c1=O | -5.64% |
| CCCn1c(NC(=O)C23CC4CC(CC(O)(C4)C2)C3)nc2ccccc21 | -1.31% |
| Cc1c(C(=O)CN2CCOCC2)[nH]c2ccccc12 | -3.24% |
| Cc1nn(C)c(C)c1Sc1ccccc1N | -5.83% |
| Cc1ccc(NC(=S)NCCN2CCOCC2)cc1 | 2.32% |
| COC(=O)C(=Nc1ccccc1)/C(C(=O)C(=O)N(C)c1ccccc1)=C(\O)c1ccc(Cl)cc1 | -4.81% |
| COc1ccc(NC(=O)C(=O)NCC(=O)Nc2cccc(C(F)(F)F)c2)cc1 | -4.66% |
| CCNC(=O)COC(=O)CCNC(=O)c1cccc(C)c1 | -5.94% |
| O=C(c1cn(-c2ccccc2)nc1-c1cc2ccccc2oc1=O)N1CCOCC1 | -2.51% |
| COc1ccccc1OCCC(=O)OCC(=O)NC(=O)NC(C)(C)C | -5.7% |
| CCOC(=O)/C=c1\s/c(=C\c2ccc(C#N)cc2)c(=O)n1CC(=O)Nc1cccc(C)c1C | -1.97% |
| O=C(CS(=O)(=O)c1ccccc1)Nc1ccc(S(=O)(=O)Nc2ccccn2)cc1 | -6.61% |
| Cc1ccc(C(=O)NC(=S)Nc2ccc(N3CCOCC3)cc2)cc1 | -0.73% |
| CCCN(C(=O)CSc1nnnn1C)c1c(N)n(Cc2ccccc2)c(=O)[nH]c1=O | -5.81% |
| CCN(CC)CCNS(=O)(=O)c1ccc(/C=C/C(=O)O)cc1 | -2.33% |
| COc1ccc(Cc2n[nH]c(=S)n2NC(=O)Nc2ccc(C)cc2)cc1 | -2.58% |

| Structure (SMILES) | inhibition |
| --- | --- |
| CS(=O)(=O)N(Cc1ccccc1Cl)c1ccc(C(=O)NCc2cccnc2)cc1 | 1.77% |
| CCCC(=O)OCC(=O)Nc1cc(Cl)ccc1[N+](=O)[O-] | -6.12% |
| CCOC(=O)C1=C(C)Nc2sc(C(=O)c3ccc(Br)cc3)c(N)c2C1c1ccc(C(=O)OC)cc1 (stereo unspecified) | 94.8% (active) |
| CC(C)(C)c1csc(NC2=NS(=O)(=O)c3ccccc32)n1 | -6.96% |
| COC(=O)Nc1c(C)n(C)n(-c2ccccc2)c1=O | -8.78% |
| COCCC(=O)Nc1ccc2c(c1)CN(C(=O)CCOC)CC2 | -5.46% |
| O=C(CSc1c2c(nc3ccc(Cl)cc13)CCCC2)NCc1ccco1 | 39.9% |
| CCOc1ccccc1NC(=O)c1cccnc1 | -2.23% |
| CNC(=S)N/N=C/c1ccc(OCc2ccccc2)c(Br)c1 | 1.78% |
| COc1ccc2occ(C(=O)c3ccc(N=C(C)N(C)C)cc3)c2c1 | 100% (active) |
| NC(=O)Cn1nc([N+](=O)[O-])nc1Oc1ccc(Br)cc1 | 33.2% |
| Cc1n[nH]c(=O)n1-c1ccc(C(C)C)cc1 | -3.84% |
| c1ccc2c(c1)OCC(CNc1ncnc3nc[nH]c13)O2 (stereo unspecified) | -3.1% |
| CC(=O)Oc1ccc(C(=O)Nc2nccs2)cc1 | -7.34% |
| CCOc1ccc(NC(=S)N2CCCCCC2)cc1 | 3.65% |
| CC(=O)Nc1ccc(C(=O)CSc2nc3ccc(C)cc3[nH]2)cc1 | 52.9% (active) |
| COc1ccc(C2C(C#N)=C(N)Oc3n[nH]c(C)c32)cc1CN1CCN(c2ccc(F)cc2)CC1 (stereo unspecified) | 60.8% (active) |
| Cc1ccc2c(c1)N(CC(=O)N(Cc1ccccn1)Cc1ccco1)C(=O)C(C(C)C)O2 (stereo unspecified) | 75.7% (active) |
| COC(=O)C1=C(C(=O)OC)C(c2cc([N+](=O)[O-])ccc2O)c2sc(=O)[nH]c2S1 (stereo unspecified) | -11.4% |
| CCn1cc(-c2cc(C(=O)O)on2)c(C)n1 | -3.4% |
| N=C1C(c2nc3ccccc3[nH]2)=C(O)CN1NC(=O)c1c[nH]c2ccccc12 | -3.91% |
| Cc1ccc(N(C(=O)c2ccc(S(=O)(=O)N(C)C)cc2)C2C=CS(=O)(=O)C2)cc1 (stereo unspecified) | 5.35% |
| Cc1ccc2c(Cl)c(C(=O)Nc3nn[nH]n3)sc2c1 | 12.8% |
| N#Cc1ccccc1-n1c(N)c(C(=O)N2CCCC2)sc1=S | 52.1% (active) |
